# aSyn 5UTR act – Activators working through SNCA 5'UTR binding (MLPCN). alpha-synuclein 5'UTR reporter, activators screen. AID 1814. 300,000 compounds, 7.1% hits. activity score, % (tested at 7.5 µM), hits read low; in the data active means activity score below about -60%
# A number is an active result; - = inactive. Not all results are given here.
SMILES,aSyn 5UTR act
O=S(=O)(c1ccc(OCc2nc3ccccc3s2)c(Cl)c1)N1CCOCC1,-140.7
CC1SCC(=NOCc2ccccc2)CS1 (stereo not drawn),-88.5
CC(=O)O[C@]1(C(C)=O)CC[C@H]2[C@@H]3C=CC4=CC(=O)C=C[C@]4(C)[C@H]3CC[C@@]21C,-83
COc1ccc(C(=O)NC(=S)NC(C)C)cc1Br,-69.9
O=C(Nc1ccccn1)c1ccc(Br)s1,-191
CCn1cc(/C=C/C(=O)c2ccc(O)cc2)c(C)n1,-105
O=C(COc1ccc(Br)cc1)Nc1ccc(-c2nnc(-c3ccco3)o2)cc1,-80.4
O=C(/C=C(/c1ccc(Cl)cc1)n1cncn1)c1ccccc1,-62.3
CSc1nc(Oc2ccc3ccccc3c2)c2sccc2n1,-
CCOc1ccc(Nc2nc(-c3cccnc3)cs2)cc1,-223.2
CS/C(N)=N/N=C/c1c(O)ccc2ccccc12,-175.3
CCCCCCc1ccc(N2C[C@H](C)[C@@H](CC(=O)NCc3ccccc3)C2=O)cc1,-82
O=C(O)c1ccc(NC(=S)NC2CCCCC2)cc1,-65.4
C=C(C)CSc1nc2ncc(Cl)cc2[nH]1,-74
O=[N+]([O-])c1cccc(-c2noc(-c3cccs3)n2)c1,-147
Cc1ccnc(SCc2nc3ccccc3s2)n1,-181
Cn1c(/C=C/c2cccc(Br)c2)nc2ccccc2c1=O,-178.2
CCOc1ccc(C2Sc3ccccc3NC3=C2C(=O)OC3)cc1 (stereo not drawn),-78
Cc1ccc(NC(=O)Nc2ccc(F)c(Cl)c2)cc1,-164.8
Clc1c(CSc2nc3ccccc3o2)nc2sccn12,-117.4
Cc1cc(/C=C(\C#N)C(=O)NCc2ccco2)c(C)[nH]1,-64
Cc1ccc(C(=O)c2cc3ccccc3o2)cc1C,-68
COc1cc(/C(C)=N/NC(=O)CSc2nncn2C)ccc1OCc1ccccc1Cl,-83.0
O=c1cc(-c2ccccc2)[nH]c2nc3ccccc3n12,-88.7
Cc1ccc(C(=O)Nc2ccccc2C(=O)Nc2ccccn2)cc1Cl,-70.4
SMILES,aSyn 5UTR act
CCN(CC(=O)NCc1ccc(F)cc1)C(=O)/C=C/c1ccc(OC)c(S(=O)(=O)NC(C)C)c1,-
Cc1cc(Cl)c2oc(C(=O)N(C)Cc3ccon3)c(C)c2c1,-104.3
COc1ccccc1-c1nc(-c2ccccn2)no1,-
Nc1ccccc1C(=O)Nc1cccc2ccccc12,-204.4
O=C(/C=C/c1ccc(O)c(O)c1)NC(=O)c1ccccc1O,-145
O=C(CN1CC(=O)Oc2ccccc21)OCC(=O)c1cccc(Br)c1,-66
CC(C)(C)C(=O)/C=C/c1ccc(Oc2ccccc2)cc1,-155.5
Cc1ccc(-c2nnc3c(C(F)(F)F)nc4ccccc4n23)cc1,-
Cc1ccc(-c2nc(-c3nccc4ccccc34)oc2-c2ccccc2)cc1,-136.8
CCOC(=O)C1(Cc2cccc(OC)c2)CCCN(C(=O)c2cc(C)on2)C1 (stereo not drawn),-110
CCOc1cnc(-c2ccc(OC)cc2)o1,-106
COc1cccc(C(=O)N/N=C(\C)c2ccc(NC(=O)Cc3ccccc3)cc2)c1OC,-88
COc1ccc(NC(=O)c2cc3ccccc3[nH]2)cc1,-228
Cc1nc2sc(-c3ccccc3)cc2c(=O)n1N,-
Cc1nnc(SCc2ccc(F)cc2Cl)s1,-81
CCCCN=C(C)c1c(O)c2ccccc2oc1=O,-159
C/C(=N\NC(=O)c1cccc(O)c1)c1ccc(NC(=O)Cc2ccccc2)cc1,-85
C/C(=N\Nc1cccc(C(=O)O)c1)c1cc2ccccc2o1,-66.4
O=C(COc1ccccc1)Nc1nc2c(s1)CCCC2,-87.8
CC(=O)Nc1ccccc1C(=O)C(=O)Nc1ccc(C)c(C)c1,-182
O=C(Nc1ccc2c(c1)OCCO2)C1CCN(C(=O)c2ccc(F)cc2)CC1,-85
CC(=O)NCCc1nc2cc(NC(=O)c3ccc(F)cc3)ccc2n1C,-111
Cc1ccc(N=Nc2c(N)n(-c3ccccc3)[nH]c2=O)cc1,-153.9
C/C(=N\NC(=O)c1ccc(O)cc1)c1cc2ccccc2o1,-98.0
O=C(NCc1cccs1)Nc1ccc(Cl)cc1,-99
SMILES,aSyn 5UTR act
CCN1C(=O)/C(=C/c2nc3ccccc3c(=O)n2-c2ccc(C)cc2)c2ccccc21,-139
Cc1ccc(OCc2cc(C(=O)N(C)CC3CCOCC3)no2)cc1C,-104
CN(Cc1nccs1)C(=O)c1ccc2nc(Cc3ccccc3F)oc2c1,-131.1
O=C(N/N=C/c1ccc(OC(=O)c2cccs2)cc1)c1ccccn1,-98
C/C(=N/NC(=O)c1ccc(C)s1)c1cccc(NC(=O)COc2ccc(Cl)cc2C)c1,-73.1
Cc1ccc(NC(=O)Cc2noc3ccccc23)nc1,-69
COc1ccc(C(=O)/C=C/Nc2ccc([N+](=O)[O-])cc2)cc1,-106
CCc1ccc2c(COC(=O)c3n[nH]c4ccccc34)cc(=O)oc2c1,-175.2
Nc1ccccc1NC(=O)c1ccccc1N,-139
O=c1oc2cc(O)ccc2cc1-c1ccccc1,-147
CCc1ccc2nc(N3C(=O)C(O)=C(C(=O)c4ccco4)C3c3cccs3)sc2c1 (stereo not drawn),-102
O=C1C2=C(c3ccccc31)[N+](=O)[C@@H]1CCCC[C@@H]1N2[O-],-94
CC(C)CC(=O)Nc1ccc(-c2nnn(CC(=O)NCc3ccco3)n2)cc1,-102.3
Nc1nc(Cl)nc2ccc(Br)cc12,-122.8
Cc1cc(C)c2sc(N(CCCN(C)C)C(=O)c3ccc(S(=O)(=O)N(C)C4CCCCC4)cc3)nc2c1,-
O=C(Cc1nc2ccccc2[nH]c1=O)c1ccccc1,-172
Brc1ccc(N=NNc2ccccc2)cc1,-188
Cc1ccc(/C(N)=N/OC(=O)N2CCOCC2)cc1,-62
O=C(NC(=S)Nc1ccc(N2CCCC2)cc1)c1ccccc1[N+](=O)[O-],-104
Fc1ccccc1NC(=S)N1CCC(c2ccccc2)C1 (stereo not drawn),-111.1
CCN(CC(=O)NCc1ccc(F)cc1)C(=O)/C=C/c1ccc(S(=O)(=O)N(CC)CC)cc1,-79.0
COc1cccc(NC(=O)c2sc3nc4n(c(=O)c3c2C)CCC4)c1,-113
CCOC(=O)C1CCN(C(=O)C2CCN(c3ncnc4c3nc3n4CCCCC3)CC2)CC1,-108
c1ccc(SCc2nc3ccccc3s2)nc1,-113
COc1ccc(C(=O)Nc2nnc(C(F)(F)F)s2)cc1,-143.9
SMILES,aSyn 5UTR act
O=c1cc(-c2ccccc2F)oc2ccccc12,-111
CN(C)CCNc1nc2sc3c(c2c(=O)n1CCc1ccccc1)CCCCC3,-87
Cc1cc(C(=O)Nc2cccc(C(=O)O)c2)oc1C,-
CC(C)(C)NC(=O)CSc1ncnc2c1cnn2-c1ccccc1,-73
c1ccc2c(-c3csc(-c4ccncc4)n3)c[nH]c2c1,-141
Cc1ccc(NC(=O)Cn2nnc3ccccc3c2=O)cc1,-93.0
C/C(=N\N=c1/sc2ccccc2n1C)c1ccc(N2CCOCC2)cc1,-132
COc1cccc(C(=O)NCCSc2ccc(F)cc2)c1,-157
COc1ccc(OCCOC(=O)c2cccc(-n3cnnn3)c2)cc1,-81
Cc1ccccc1NC(=O)/C=C/c1cccs1,-118.6
Cn1c(NCc2c[nH]c3ccccc23)nc2ccccc21,-98.0
CNS(=O)(=O)c1ccc(NC(=O)Nc2cccc(F)c2)cc1,-89
Cc1ccc2nc(N(CCCN(C)C)C(=O)c3ccc(S(=O)(=O)N4CCc5ccccc5C4)cc3)sc2c1,-
COC(=O)C1(Cc2cc(-c3ccccc3)no2)CCN(C(=O)OC(C)(C)C)CC1,-82
CCn1c(SCc2nc3ccccc3s2)nnc1-c1cccs1,-160.1
CCC(=O)Nc1cc(C(=O)OCC(=O)c2ccccc2Cl)ccc1C,-168
